Data published in PubChem BioAssay AID1898 (National Center for Advancing Translational Sciences (NCATS), 2009).
Some of the results follow. Results filed as inconclusive are left out. Active and inactive are the calls of the source. The call rests on the fitted dose curve; in most records, active means well fitted curve in the direction sought with a large enough effect; inconclusive means small, poorly fitted or top-dose-only effect, or another doubt; inactive means no such curve, though single readings can be large or run the other way.

assay: Secondary assay for Activators of Human Pyruvate Kinase M2 isoform - Cell Titer Glo cytotoxicity assay; settings: HeLa viability, CellTiter-Glo ATP luminescence, 24 h; series mostly up to 57.5 µM; activity change, negative = cytotoxicity: at the top concentration; further: % of control where 0% means no effect
Procedure: NIH Chemical Genomics Center [NCGC] Matthew G. Vander Heiden, M.D., Ph.D. [Harvard Medical School, 77 Avenue Louis Pasteur, Boston, MA 02115] MLPCN Grant: 1 R03 MH085679-01 NCGC Assay Overview: We have identified a series of activators of the M2 isoform of human pyruvate kinase. The assay described here examines the cytotoxicity of these compounds by measuring the total ATP content of Hela cells after 24 hrs of exposure to compound.
Assay Protocol: 500 Hela cells/ 4ul in media (DMEM with high glucose, 10% FBS, 1x Pen Strep, 1x NEAA) were dispensed into a white solid 1536-microwell plate with a Thermo Multidrop. The plates were incubated at 37 degrees Celsius for 24 hours. The cells were then treated with compounds using the Kalypsys pin tool, delivering 23 nl of test compounds and the control doxorubicin. The plates were then incubated for an additional 24 hours at 37 degrees C after which 4 ul of Promega Cell-Titer Glo was dispensed using the Thermo Multidrop. The plates were incubated at room temperature for 10 min before reading luminescence on the Perkin Elmer ViewLux with images collected with 2x binning and a 5 sec exposure time.

Row | Compound | activity change, negative = cytotoxicity
1 | Cn1c2cc(B(O)O)sc2c2cnn(Cc3ccccc3F)c(=O)c21 | 5.07% (inactive)
2 | O=C(c1c(F)cccc1F)N1CCN(S(=O)(=O)c2ccc3c(c2)OCCO3)CC1 | -20.9% (inactive)
3 | CC(=O)c1cc(C#N)c(SCC(=O)Nc2nccs2)nc1C | -6.98% (inactive)
4 | CN(C)N=Nc1ccc2nc[nH]c2c1 | -5.89% (inactive)
5 | O=C(NCc1cccs1)C1CCN(S(=O)(=O)c2ccc3c(c2)OCCO3)CC1 | 7.05% (inactive)
6 | Cc1ccc(Cn2ncc3c4sc(C)cc4n(C)c3c2=O)c(C)c1 | -8.1% (inactive)
7 | O=C(NCc1ccccn1)c1c(O)c2c([nH]c1=O)CCCC2 | 1.11% (inactive)
8 | O=S(=O)(NCC1CN(S(=O)(=O)c2ccc3c(c2)OCCO3)C1)c1c(F)cccc1F | 7.45% (inactive)
9 | Cc1cc2c(s1)c1cnn(Cc3c(F)cccc3Cl)c(=O)c1n2C | 0.849% (inactive)
10 | O=S(=O)(NC1CCN(S(=O)(=O)c2ccc3c(c2)OCCO3)CC1)c1c(F)cccc1F | -10.7% (inactive)
11 | CSc1nc2ccc(S(=O)(=O)N3CCc4ccccc43)cc2s1 | -25.9% (inactive)
12 | O=S(=O)(NCCCCCCNS(=O)(=O)c1c(F)cccc1F)c1ccc2c(c1)OCCO2 | -2.79% (inactive)
